In PubChem BioAssay (NCI):
Compounds without any hit were thinned out: in the full panel of roughly 83,000, 20% have a hit.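 Growth was measured after 48 h exposure to one concentration of compound in 96-well plates. Values under 10 count as active.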 Activity calls are given as the source filed them.

What was measured:
Experiment in all cases: NCI-60 one-dose screen, 48 h (100 = growth as untreated, 0 = no growth, -100 = all killed)
Conditions in all cases: 10 µM unless noted
SR leukemia = system: SR leukemia
RPMI-8226 leukemia = system: RPMI-8226 leukemia
OVCAR-5 ovarian = system: OVCAR-5 ovarian
OVCAR-4 ovarian = system: OVCAR-4 ovarian
SK-OV-3 ovarian = system: SK-OV-3 ovarian
IGROV1 ovarian = system: IGROV1 ovarian
OVCAR-3 ovarian = system: OVCAR-3 ovarian
HS 578T breast = system: HS 578T breast
NCI/ADR-RES ovarian = system: NCI/ADR-RES ovarian
OVCAR-8 ovarian = system: OVCAR-8 ovarian

Measured: growth

CC1=C(C(=O)Nc2ccccc2)C(c2ccc3c(c2)OCO3)NC(=S)N1 (configuration not stated)
inactive: SR leukemia 99.2% | RPMI-8226 leukemia 109% | OVCAR-5 ovarian 115% | OVCAR-4 ovarian 114% | SK-OV-3 ovarian 110% | IGROV1 ovarian 103% | OVCAR-3 ovarian 110% | HS 578T breast 105% | NCI/ADR-RES ovarian 106%

COc1ccc(/C=C/c2ccc3ccccc3n2)c(OC)c1
inactive: SR leukemia 29.4% | RPMI-8226 leukemia 74.7% | OVCAR-5 ovarian 86.5% | SK-OV-3 ovarian 88.6% | IGROV1 ovarian 59.9% | OVCAR-3 ovarian 74% | HS 578T breast 85.5% | NCI/ADR-RES ovarian 49.7%

CCOC(=O)c1c(C)nc2c(c1N)/C(=C/c1ccc(OC)cc1)C(=O)N2Cc1ccccc1
inactive: SR leukemia 22.1% | OVCAR-8 ovarian 50.4% | SK-OV-3 ovarian 90.5% | IGROV1 ovarian 73.3% | OVCAR-3 ovarian 41.7% | HS 578T breast 69.5% | NCI/ADR-RES ovarian 52.4%
active: RPMI-8226 leukemia 5.58%

CO[C@H]1CC(=O)n2c3ccccc3c3c4c(c5c6ccccc6n1c5c32)C(=O)NC4=O
inactive: SR leukemia 20.8% | RPMI-8226 leukemia 88% | OVCAR-5 ovarian 120% | OVCAR-4 ovarian 24.6% | SK-OV-3 ovarian 68.1% | IGROV1 ovarian 37.3% | OVCAR-3 ovarian 56.1% | HS 578T breast 27.6% | NCI/ADR-RES ovarian 36.2%

C=C1CC[C@@H]2[C@](C)(COC(C)=O)[C@H](OC(C)=O)CC[C@@]2(C)[C@@H]1CC(Nc1ccc(S(=O)(=O)NC(C)=O)cc1)C1=CCOC1=O (some centres not stated)
inactive: OVCAR-4 ovarian 26.1% | SK-OV-3 ovarian 67.3% | HS 578T breast 32.5% | NCI/ADR-RES ovarian 11.9%
active: SR leukemia 2.08% | RPMI-8226 leukemia -16.2% | OVCAR-5 ovarian -40.1% | IGROV1 ovarian -10% | OVCAR-3 ovarian -87.7%

COc1cccc(Nc2ncnc3cc(NC(=O)CCl)ccc23)c1
active: SR leukemia -23.3% | RPMI-8226 leukemia -44.8% | OVCAR-5 ovarian -82.2% | OVCAR-4 ovarian -59.5% | SK-OV-3 ovarian -15.9% | IGROV1 ovarian -64.7% | HS 578T breast -15.4% | NCI/ADR-RES ovarian -26.4%

CC1(C)OB(O)c2cc(-c3nc4ccc5[nH]ncc5c4c4c3CCCC4)ccc21
inactive: SR leukemia 24.5% | RPMI-8226 leukemia 28.1% | OVCAR-5 ovarian 105% | OVCAR-4 ovarian 67.1% | SK-OV-3 ovarian 33.1% | IGROV1 ovarian 38.7% | OVCAR-3 ovarian 94.6% | HS 578T breast 68.7% | NCI/ADR-RES ovarian 61.8%

C#CCO[C@H]1CC(CC#C)(CC#C)C(=O)[C@@H]2[C@H]1[C@H]1C[C@@H]3[C@@]4(C)CCC[C@@](C)(C(=O)OC)[C@@H]4CC[C@@]23C=C1C(C)C
inactive: RPMI-8226 leukemia 54.2% | OVCAR-5 ovarian 92.3% | OVCAR-4 ovarian 85.2% | SK-OV-3 ovarian 95.8% | OVCAR-3 ovarian 71.7% | HS 578T breast 94.2% | NCI/ADR-RES ovarian 78.5%
active: SR leukemia -4.27% | IGROV1 ovarian -64.2%

COc1ccc(C2=CC(c3cc(OC)c(OC)c(OC)c3)n3ncnc3N2)cc1 (configuration not stated)
active: SK-OV-3 ovarian -7.15% | OVCAR-3 ovarian -41.4%
inactive: SR leukemia 10.3% | RPMI-8226 leukemia 24.4% | OVCAR-5 ovarian 35% | OVCAR-4 ovarian 41.4% | IGROV1 ovarian 22.2% | HS 578T breast 27% | NCI/ADR-RES ovarian 12.8%

COc1ccc(C(=O)c2cc3c(N)c(C(=O)Nc4ccccc4)sc3nc2C)cc1
active: SR leukemia 8.41% | OVCAR-3 ovarian -4.41%
inactive: RPMI-8226 leukemia 14.3% | OVCAR-4 ovarian 74.8% | SK-OV-3 ovarian 33% | IGROV1 ovarian 39% | HS 578T breast 10.6% | NCI/ADR-RES ovarian 14.8%

CSC1=Nc2c(c(C)c(-c3ccccc3)n2CCCC(=O)O)C2=NC(=O)C[C@H](C)N12
inactive: SR leukemia 114% | RPMI-8226 leukemia 93.6% | OVCAR-5 ovarian 107% | SK-OV-3 ovarian 130% | IGROV1 ovarian 97.5% | OVCAR-3 ovarian 119% | HS 578T breast 98.1% | NCI/ADR-RES ovarian 104%

COc1cccc(C(=O)NNc2nc(Cl)nc(Cl)n2)c1
inactive: SR leukemia 101% | RPMI-8226 leukemia 95.7% | OVCAR-5 ovarian 101% | OVCAR-4 ovarian 107% | SK-OV-3 ovarian 102% | IGROV1 ovarian 100% | OVCAR-3 ovarian 106% | HS 578T breast 95.3% | NCI/ADR-RES ovarian 104%

C=Cc1cnc(Nc2ccc(OC)cc2)nc1NCCCNC(=O)C1CCC1
inactive: RPMI-8226 leukemia 43.8% | OVCAR-5 ovarian 48% | OVCAR-4 ovarian 46.4% | SK-OV-3 ovarian 20.4% | IGROV1 ovarian 44.6% | OVCAR-3 ovarian 48.2% | HS 578T breast 18.7% | NCI/ADR-RES ovarian 53.5%
active: SR leukemia 9.88%

CCOC(=O)c1nn(CC(O)c2ccccc2)c(NC(=O)Nc2cccc(F)c2)c1C (configuration not stated)
inactive: SR leukemia 95.3% | RPMI-8226 leukemia 96.6% | OVCAR-5 ovarian 107% | OVCAR-4 ovarian 94.8% | SK-OV-3 ovarian 107% | IGROV1 ovarian 109% | OVCAR-3 ovarian 102% | HS 578T breast 94.5% | NCI/ADR-RES ovarian 106%

C=C1C(=O)O[C@H]2[C@H]1CC/C(COC(=O)c1cc3cc(Cl)ccc3[nH]1)=C\CC[C@@]1(C)O[C@@H]21
inactive: SK-OV-3 ovarian 27.6%
active: SR leukemia -25.6% | RPMI-8226 leukemia -29.9% | OVCAR-5 ovarian -69.9% | IGROV1 ovarian -82.7% | OVCAR-3 ovarian -91.3% | HS 578T breast -22% | NCI/ADR-RES ovarian -35.3%

COc1ccc2c(c1)CCc1[nH]nc(-c3cc(OC)c(OC)c(OC)c3)c1-2
inactive: RPMI-8226 leukemia 22.3% | OVCAR-5 ovarian 56% | OVCAR-4 ovarian 45.3% | IGROV1 ovarian 25.5% | HS 578T breast 23%
active: SR leukemia -26.2% | SK-OV-3 ovarian -7.59% | OVCAR-3 ovarian 1.01% | NCI/ADR-RES ovarian 0.961%

CCOC(=O)C(Cc1ccc(OC)cc1)C(=O)OCC
inactive: SR leukemia 11.6% | OVCAR-8 ovarian 26.4% | SK-OV-3 ovarian 50% | IGROV1 ovarian 28.1% | NCI/ADR-RES ovarian 17.9%
active: RPMI-8226 leukemia 0.799% | OVCAR-3 ovarian 2.41% | HS 578T breast 6.32%

O=C(CSc1nnc(-c2cc(-c3ccccc3)nc3ccccc23)n1-c1ccccc1)Nc1ccc(C(=O)/C=C/c2ccc(Cl)cc2)cc1
inactive: SR leukemia 80.2% | RPMI-8226 leukemia 66.6% | OVCAR-5 ovarian 90.1% | OVCAR-4 ovarian 91.6% | SK-OV-3 ovarian 94.2% | IGROV1 ovarian 108% | OVCAR-3 ovarian 97.2% | HS 578T breast 89.1% | NCI/ADR-RES ovarian 95.3%

O=C1c2ccccc2C(=O)c2c1cc1c(c2[N+](=O)[O-])OCO1
active: RPMI-8226 leukemia 7.28% | SK-OV-3 ovarian -14.7% | IGROV1 ovarian 5.43% | OVCAR-3 ovarian -20.9% | HS 578T breast 6.81% | NCI/ADR-RES ovarian -11.7%
inactive: SR leukemia 14.6% | OVCAR-4 ovarian 19.2%

N#Cc1c(-c2ccccc2)nc(SCC(O)CN2CCOCC2)nc1N1CCOCC1 (configuration not stated)
active: IGROV1 ovarian -29.5% | HS 578T breast 6.19%
inactive: SR leukemia 85.1% | RPMI-8226 leukemia 105% | OVCAR-4 ovarian 68.6% | SK-OV-3 ovarian 41.1% | OVCAR-3 ovarian 35.4% | NCI/ADR-RES ovarian 72.7%

C=CCn1c(SCC(=O)Nc2ccc(/C(C)=N/O)cc2)nnc1-c1cc(-c2ccc(S(N)(=O)=O)cc2)nc2ccccc12
inactive: SR leukemia 56.7% | RPMI-8226 leukemia 48.8% | OVCAR-5 ovarian 93.5% | OVCAR-4 ovarian 66.2% | SK-OV-3 ovarian 109% | IGROV1 ovarian 30.9% | HS 578T breast 74.1% | NCI/ADR-RES ovarian 99%

COc1ccc(CCN2C(=O)/C(=C/c3ccc(C4Oc5ccccc5C5CC(c6ccccc6)=NN54)cc3)SC2=S)cc1 (configuration not stated)
inactive: SR leukemia 105% | RPMI-8226 leukemia 96% | OVCAR-8 ovarian 108% | SK-OV-3 ovarian 103% | IGROV1 ovarian 100% | OVCAR-3 ovarian 105% | HS 578T breast 103% | NCI/ADR-RES ovarian 110%

CC1(C)NCCC[C@]2(C)[C@H]3CC[C@H]4[C@H]5[C@H](C(=O)/C=C/c6cccnc6)CCC[C@]5(CO)CC[C@@]4(C)[C@]3(C)CC[C@@H]12
active: SR leukemia -24.6%
inactive: RPMI-8226 leukemia 13.1% | OVCAR-5 ovarian 74.8% | OVCAR-4 ovarian 75.3% | SK-OV-3 ovarian 108% | IGROV1 ovarian 26.6% | OVCAR-3 ovarian 60.1% | HS 578T breast 74.4% | NCI/ADR-RES ovarian 82.4%

CCNC(=O)Oc1ccc(/C(=C(/C)Cc2ccc(OC)cc2)c2ccc(OCCN3CCCCC3)cc2)cc1
inactive: RPMI-8226 leukemia 22.5% | OVCAR-5 ovarian 89.6% | OVCAR-4 ovarian 75.1% | SK-OV-3 ovarian 90.7% | IGROV1 ovarian 77.7% | OVCAR-3 ovarian 74.6% | HS 578T breast 64.5% | NCI/ADR-RES ovarian 85.1%
active: SR leukemia -32%

O=C(O)/C=C/C(=O)Nc1cccc(Cn2nnc3cc(Cl)c(Cl)cc32)c1
inactive: SR leukemia 93.8% | RPMI-8226 leukemia 104% | OVCAR-5 ovarian 100% | OVCAR-4 ovarian 108% | SK-OV-3 ovarian 90.1% | IGROV1 ovarian 94.1% | OVCAR-3 ovarian 101% | HS 578T breast 88%

Cn1cc(-c2ccc(-c3cn(C)c4ccc(Cl)cc34)[nH]2)c2cc(Cl)ccc21
active: SR leukemia -13% | RPMI-8226 leukemia 7.74% | OVCAR-5 ovarian -14.1% | OVCAR-4 ovarian -57.7% | SK-OV-3 ovarian -53.5% | IGROV1 ovarian -45.9% | HS 578T breast -28.6% | NCI/ADR-RES ovarian -22.5%

Cc1ccc(S(=O)(=O)Oc2ccc3sc4cccc(NCCN(C)C)c4c(=O)c3c2)cc1
active: SR leukemia -19.4% | RPMI-8226 leukemia -48.2% | OVCAR-5 ovarian -92.4% | OVCAR-4 ovarian -69.8% | SK-OV-3 ovarian -93.2% | IGROV1 ovarian -79.6% | OVCAR-3 ovarian -95.4% | HS 578T breast -58.3% | NCI/ADR-RES ovarian -90.7%

CCOc1ccc(-n2nc(C(=O)NCc3ccccc3OC)nc2-c2cc(OC)c(OC)c(OC)c2)cc1
inactive: SR leukemia 35.9% | RPMI-8226 leukemia 26.9% | OVCAR-5 ovarian 74.2% | OVCAR-4 ovarian 23.4% | SK-OV-3 ovarian 67.1% | IGROV1 ovarian 43.7% | OVCAR-3 ovarian 49.4% | HS 578T breast 55.1% | NCI/ADR-RES ovarian 27.8%

CN(C)CCN1C(=O)c2cccc3c(/C=C/CN4C(=O)c5cccc6cccc(c56)C4=O)ccc(c23)C1=O
active: SR leukemia -16.4% | RPMI-8226 leukemia -31.4% | OVCAR-5 ovarian -69%
inactive: SK-OV-3 ovarian 109% | IGROV1 ovarian 89.4% | OVCAR-3 ovarian 114% | HS 578T breast 82.6% | NCI/ADR-RES ovarian 24%
